Source: the supplement of paper PMC12819154, “High-throughput peptide-centric local stability assay extends protein–ligand identification to membrane proteins, tissues and bacteria” (Nature Structural & Molecular Biology, 2025)

biological target: T1, UniProt P0AES0; experiment: log2 fold change of tryptic peptide abundance, ligand vs vehicle (limited proteolysis) (log2 ratio); higher = more trypsin-susceptible (destabilized); settings: peptide sequence: TGYAVKPIAGR; peptide start residue: 528; ligand concentration: 5 mM; sample: E. coli desalted lysate; replicate design: treated before aliquoting
T1 sequence (whole entry): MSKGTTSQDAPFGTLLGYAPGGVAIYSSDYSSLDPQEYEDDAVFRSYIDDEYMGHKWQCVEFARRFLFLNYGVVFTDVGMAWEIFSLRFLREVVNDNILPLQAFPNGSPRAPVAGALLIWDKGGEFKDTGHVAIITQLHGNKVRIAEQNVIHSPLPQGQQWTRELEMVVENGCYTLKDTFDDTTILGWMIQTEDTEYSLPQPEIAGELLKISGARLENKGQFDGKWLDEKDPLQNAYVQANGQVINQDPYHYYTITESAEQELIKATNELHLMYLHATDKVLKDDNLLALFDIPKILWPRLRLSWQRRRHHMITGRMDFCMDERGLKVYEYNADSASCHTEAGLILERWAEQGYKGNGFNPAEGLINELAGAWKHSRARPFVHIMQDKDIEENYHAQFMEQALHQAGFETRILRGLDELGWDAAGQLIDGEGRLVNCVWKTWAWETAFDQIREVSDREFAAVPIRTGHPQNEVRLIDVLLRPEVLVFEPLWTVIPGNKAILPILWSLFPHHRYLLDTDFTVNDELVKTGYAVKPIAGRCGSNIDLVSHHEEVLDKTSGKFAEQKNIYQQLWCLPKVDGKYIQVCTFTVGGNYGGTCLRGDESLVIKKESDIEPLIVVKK
Experimental: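 HT-PELSA: desalted E. coli K-12 BW25113 lysate (with 12 mM MgCl2) incubated with 5 mM ATP (pH 7) or water for 30 min at 25 C, then a 4 min trypsin pulse at 22 C. Peptides were quantified by DIA-MS (4 replicates). Value is the peptide log2 fold change (treated/control); negative = stabilized. Scale: negative = ligand-stabilized region.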
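Further: lysate desalted by size exclusion to strip endogenous ATP, peptide intensities built from DIA-NN precursor signals, and peptides missing any value discarded before comparison.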

| SMILES | log2 fold change |
| --- | --- |
| Nc1ncnc2c1ncn2[C@@H]1O[C@H](COP(=O)(O)OP(=O)(O)OP(=O)(O)O)[C@@H](O)[C@H]1O [adenosine 5'-triphosphate] | -1.49 |
